HPGD inh – blocks human HPGD enzyme activity | P15428 | purified HPGD, NADH fluorescence kinetic, PGE2 substrate | Potency, µM, actives largely listed as inhibitors | 150,000 tested, 4.3% active | AID 894
Target sequence (P15428 whole entry, looked up): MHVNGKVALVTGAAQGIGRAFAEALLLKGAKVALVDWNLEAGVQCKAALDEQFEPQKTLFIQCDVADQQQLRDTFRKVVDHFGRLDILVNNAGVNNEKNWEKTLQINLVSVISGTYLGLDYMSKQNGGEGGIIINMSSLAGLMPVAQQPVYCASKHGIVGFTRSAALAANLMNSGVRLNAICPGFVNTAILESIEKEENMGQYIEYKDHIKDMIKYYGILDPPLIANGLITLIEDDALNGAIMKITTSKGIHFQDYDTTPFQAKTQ
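20 nM HPGD preincubated 15 min at room temperature with compound in 50 mM Tris-HCl pH 8, 0.01% Tween 20. Started with 1 mM NAD+ and 30 uM prostaglandin E2; NADH fluorescence (360/450 nm) read 5 times over 30-s intervals, last minus first.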
PNC inhibitor – perinucleolar compartment assembly inhibition | PC3M PTB-GFP, PNC prevalence imaging, 16 h; hits give low values | activity change (PNC), negative = inhibition, % at 10 µM | 140,000 tested, 3.1% active;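 active = readout at or below -70, meaning at least 70% loss of cells showing the perinucleolar compartment, a nuclear body marking cancer cells; inconclusive = readout between -30 and a set limit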
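PC3M cells stably expressing PTB-GFP, 750–1000 cells/well, treated 16 h at 37 °C with compound (23 nl of library stock), in duplicate. After paraformaldehyde fixation and Hoechst stain, imaged at 20x; PNC prevalence scored by image analysis.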
ALDH1A1 block – inhibitors of human aldehyde dehydrogenase 1A1; P00352; Purified ALDH1A1, NADH fluorescence, propionaldehyde substrate; Potency, µM (highest dose often 75.3 µM), hits mostly inhibitors; 220,000 tested, 7.3% active; AID 1030
Target sequence (P00352 whole entry, looked up): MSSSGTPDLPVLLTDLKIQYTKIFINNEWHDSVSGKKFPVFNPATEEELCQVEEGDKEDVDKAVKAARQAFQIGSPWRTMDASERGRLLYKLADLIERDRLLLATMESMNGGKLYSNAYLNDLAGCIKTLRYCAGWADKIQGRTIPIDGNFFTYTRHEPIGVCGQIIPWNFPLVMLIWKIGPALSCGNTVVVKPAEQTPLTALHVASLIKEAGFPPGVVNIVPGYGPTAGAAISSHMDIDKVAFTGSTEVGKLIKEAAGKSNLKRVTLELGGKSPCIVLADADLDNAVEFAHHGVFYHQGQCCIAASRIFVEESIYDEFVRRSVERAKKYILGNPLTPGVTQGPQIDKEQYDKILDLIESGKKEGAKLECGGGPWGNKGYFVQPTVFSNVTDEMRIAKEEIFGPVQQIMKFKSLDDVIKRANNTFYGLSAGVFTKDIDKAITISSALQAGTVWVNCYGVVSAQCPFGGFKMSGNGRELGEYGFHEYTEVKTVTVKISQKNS
IMPase inh – cell-permeable inhibitors of inositol monophosphatase (IMPase); inhibition (IP1 accumulation), % at 46.1 µM; 120,000 tested, under 10 active; CHO-M1 cells, IP1 accumulation, HTRF TR-FRET ratio; AID 901; P97697; active = well fitted curve in the direction sought with a large enough effect in the signal ratio, not every such curve was filed as active; inconclusive = small, poorly fitted or top-dose-only effect, or a change in a side signal; inactive = no such curve, though single readings can be large or run the other way; the % refers to the signal ratio;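 note: cells stimulated with carbachol in lithium chloride buffer; higher means more IMPase inhibition seen as more IP1 and lower FRET ratio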
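Measured: the HTRF emission ratio (665/620 nm) plus the 620 nm donor channel, each fitted to the Hill equation to give AC50. Cells were CHO-M1 given compounds up to 46 uM and a 30 min carbachol stimulation at 37C.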
LMNA splice mod – modulators of lamin A splicing; AID 1487; Potency, µM (highest dose often 46.1 µM), usual class: inhibitors; HeLa LMNA splicing GFP/RFP minigene ratio, 48 h; 200,000 tested, 0.01% active; active = well fitted inhibition curve with a large enough effect in the signal ratio, with a control signal flat, not every such curve was filed as active; inconclusive = small, poorly fitted or top-dose-only effect, or effect the other way, or a change in a side signal; the % refers to the signal ratio
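S3 HeLa cells stably expressing lamin A-EGFP splicing minigene plus DsRed2, 600 cells/well, 48 h compound exposure at 37C. Laser-scanning cytometry; analysed as GFP (500-530 nm)/RFP (575-640 nm) total intensity ratio; 0.5% DMSO vehicle.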
Luc counter – blocks Kinase-Glo luciferase, a counter-screen artifact | Potency, µM (top dose mostly 38.3 µM), most hits filed as inhibitors | 200,000 tested, 0.28% active | Q27757 | Kinase-Glo luciferase, ATP luminescence, 8 min | AID 1379; active = well fitted inhibition curve with a large enough effect; inconclusive = small, poorly fitted or top-dose-only effect; note: nearly all actives have a fitted effect of over 60% in size
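Inhibition of Kinase-Glo luciferase light generation was assessed at 10 uM ATP in pH 7.2 imidazole buffer, with luminescence measured after eight minutes at ambient temperature.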
Numbers stand for hits; i = inactive; ? = inconclusive; nt = no result given; [ ] = remark or other dose. Shown are actives, neighbours in structure and some others; about 10% of the full set was active somewhere. Unless noted, calls come from the whole dose curve; as a rule, active = well fitted inhibition curve with a large enough effect (not every such curve was filed as active); inconclusive = small, poorly fitted or top-dose-only effect, or another doubt; inactive = no such curve, though single readings can be large or run the other way.

SMILES	HPGD inh	PNC inhibitor	ALDH1A1 block	IMPase inh	LMNA splice mod	Luc counter
COCCn1nnnc1SCC(=O)NCc1ccc2c(c1)OCO2	nt	nt	i	nt	i	i
c1ccc(-c2nc3c([nH]2)CCc2nonc2-3)cc1	nt	nt	4.47µM	nt	nt	i
CN(CC(=O)N1CCCCCC1)S(=O)(=O)c1ccc(F)cc1	nt	nt	i	nt	i	i
COc1ccc(C2=C(Nc3ccc(Br)c(C)c3)c3ccccc3C2=O)cc1	nt	nt	nt	i	nt	nt
Cc1onc(-c2ccccc2Cl)c1C(=O)NC(=S)NCCc1ccccc1	i	i	i	nt	i	i
Cc1cccc(C)c1NC(=O)Cn1c(=O)n(CCCC(=O)NCc2ccco2)c(=O)c2sccc21	nt	-91.5	?	i	?	nt
c1ccc(-c2nnc(CN3CCCc4ccccc43)o2)cc1	?	i	8.9µM	i	i	i
N#CCC(CNc1ncc(C(F)(F)F)cc1Cl)OC(=O)c1cccc(C(F)(F)F)c1 (centres undefined)	?	?	i	i	i	i
Cc1cccc(/C=C(\c2nc3ccccc3[nH]2)S(=O)(=O)c2ccccc2)c1	i	-81.8	i	i	?	i
Cc1ccc(S(=O)(=O)Cc2ccc(C(=O)O)o2)cc1	i	i	8.9µM	i	i	i
COc1cc(Cl)c(NS(=O)(=O)c2ccc3c(c2)CC(C)N3C(=O)C2CCC2)c(OC)c1 (centres undefined)	nt	nt	nt	nt	i	nt
CC(C)CO/N=C1/C[C@@H](O)[C@@H](O)[C@@H]2[C@@H]3C(=O)N(Cc4ccc5c(c4)OCO5)C(=O)[C@H]3CC[C@H]12	nt	nt	i[13.5 µM]	nt	nt	nt
CNc1cccc2c1C(=O)c1ccccc1C2=O	i	i	i	i	i	i
CC(=O)c1c(N2CCOCC2)nc(=S)n(-c2ccc([N+](=O)[O-])cc2)c1C	i	-113.4	?	i	i	i
CC(C)=CCc1c2c(c3occ(-c4ccc(O)cc4)c(=O)c3c1O)C=CC(C)(C)O2	i	nt	25µM	nt	?	i
O=c1c(Cl)c(Cl)cnn1Cc1ccccc1Cl	i	?	i	nt	?	i
O=C1CN(C(=O)CNCc2ccccc2Cl)c2ccccc2N1	nt	nt	20µM	nt	nt	nt
Cc1ccc(Cn2cc(/C=C(/C#N)C(=O)Nc3cccc(Cl)c3)c3ccccc32)cc1	nt	nt	nt	i	nt	nt
COc1ccc(Oc2ncc3nc(-c4cccc(C#N)c4)c(=O)n(C)c3n2)cc1	nt	nt	i	nt	i	nt
COc1ccc(C(CC(=O)Nc2ccccc2OC)n2cccc2)cc1 (centres undefined)	25µM	i	i	nt	?	i
COc1ccc(O[C@H]2C=C[C@@H](c3ccccc3)O[C@H]2COC(=O)CC/C(C)=N/OCC[C@@H]2C=C[C@H](OC(C)=O)[C@H](COC(C)=O)O2)cc1	nt	nt	i[13.5 µM]	nt	nt	nt
Cc1cc(C)nc(-n2cc(C(=O)c3cc(F)ccc3O)cn2)n1	i	i	10µM	nt	i	i
COc1cccc(NC(=O)CN2C(=O)c3cccc4cccc2c34)c1	nt	nt	nt	i	nt	nt
CN(C)CC[C@H](c1ccc(Br)cc1)c1ccccn1	i	nt	i	i	?	i
COc1ccc(CNC(=O)C2CCN(C(=O)N3CCOc4ccc(Cl)cc43)CC2)cc1	nt	nt	nt	nt	i	nt
SMILES	HPGD inh	PNC inhibitor	ALDH1A1 block	IMPase inh	LMNA splice mod	Luc counter
Cc1ccc(-c2nc(N/N=C/c3ccncc3)c3ccccc3n2)cc1	i	-83.3	?	i	i	2.24µM
COc1ccc(-c2nc3cnc(OC)nc3n(C)c2=O)cc1	nt	nt	?	nt	i	nt
C=CCOc1c(CNc2nccs2)cccc1OCC	i	?	2.5µM	i	i	i
CSc1ccc(C(=S)N2CCN(CCO)CC2)cc1	25µM	?	22µM	i	i	i
CCC(c1nnnn1Cc1cccs1)N1CCN(C(=O)c2ccco2)CC1 (centres undefined)	nt	nt	?	nt	i	i
Cc1nc(NC(=S)NC(=O)c2cncc(Br)c2)ccc1Br	nt	nt	i	nt	nt	i
Cc1ccc(-c2ccc(=O)n(CC(=O)NCCc3ccccc3)n2)cc1	nt	nt	nt	nt	i	nt
c1coc(-c2nc3c([nH]2)CCc2nonc2-3)c1	?	?	2.82µM	i	i	i
O=c1cc(N2CCCCC2)c(-c2ccccc2)nn1Cc1cccc(Cl)c1	i	i	22µM	i	?	i
CCCNc1nc(NCc2ccccc2OC)c2cnn(C)c2n1	nt	nt	nt	nt	i	nt
Cc1cc(C)c2nc(N(Cc3cccnc3)C(=O)c3ccc(S(=O)(=O)N(C)C)cc3)sc2c1	nt	nt	nt	nt	i	nt
CC(=O)N1C2(C=CC1(C)C(=O)NCc1ccc(C)o1)CCCCC2 (centres undefined)	i	nt	22µM	nt	nt	i
COc1cccc2c(=O)n(CC(=O)N3CCCc4ccccc43)ccc12	i	i	10µM	i	i	i
Cc1ccccc1OCC(=O)Nc1nnc(S(=O)(=O)N(C)c2ccccc2)s1	nt	nt	nt	nt	i	nt
O=C(NC1CCCCC1)C(c1cccs1)N(Cc1cccs1)C(=O)c1ccco1 (centres undefined)	i	i	?	i	i	i
COc1cccc(C(c2c(C)[nH]n(-c3ccccc3)c2=O)c2c(C)[nH]n(-c3ccccc3)c2=O)c1OC	22µM	i	3.5µM	nt	i	i
COC(=O)c1sccc1NC(=O)CSCC(=O)O	nt	nt	i	nt	i	i
CC1(C)CC(=O)C(C=Nc2ccc(N)cc2)=C(O)C1	nt	nt	11µM	nt	nt	i
Cc1ccc(NC(=O)CN(C)C2CCCCC2)cc1Br	nt	nt	28.2µM	nt	nt	i
C=CCNc1nnc(SC2CC(=O)N(c3ccc(OCCC)cc3)C2=O)s1 (centres undefined)	14µM	i	0.56µM	i	?	i
COc1cc(C(=S)N2CCCC2)cc(Cl)c1OCC(=O)Nc1ccc(C)cc1C	7.9µM	i	2.5µM	nt	?	i
Cc1ccc(Cl)cc1N1CCN(C(=O)c2cc(S(=O)(=O)N3CCC(C)CC3)cn2C)CC1	nt	nt	nt	nt	i	nt
C=C(C)C1CC[C@]2(CO)CC[C@@]3(C)[C@H](CCC4[C@@]5(C)CCC(O)C(C)(C)C5CC[C@@]43C)C12 (some centres undefined)	i	nt	i	nt	?	i
COc1cccc(NC(=O)Cn2c(=O)c3cccn3c3ccc(F)cc32)c1	nt	nt	nt	nt	i	nt
N#Cc1cccc(-c2nc(NCc3cccnc3)c3ccccc3n2)c1	nt	nt	?	nt	i	nt
N#Cc1cnn(-c2cccc(Cl)c2)c1N	nt	nt	i	nt	nt	i
O=C(c1ccco1)N1CCN(c2nc(C(F)(F)F)nc3c2nnn3Cc2ccccc2)CC1	?	i	14µM	i	?	i

Assay outcomes as filed in PubChem BioAssay.
